Experimental findings from ChEMBL document CHEMBL3988442, “University of Dundee, Small-Polar-MMV Screening Library” (2021) are described below.

The structures appear in SMILES notation.

Assay [1] addresses T1, Aspartate--tRNA(Asp/Asn) ligase (Mycobacterium tuberculosis (strain ATCC 25618 / H37Rv)) (UniProt P9WFW3).
T1 sequence (whole entry): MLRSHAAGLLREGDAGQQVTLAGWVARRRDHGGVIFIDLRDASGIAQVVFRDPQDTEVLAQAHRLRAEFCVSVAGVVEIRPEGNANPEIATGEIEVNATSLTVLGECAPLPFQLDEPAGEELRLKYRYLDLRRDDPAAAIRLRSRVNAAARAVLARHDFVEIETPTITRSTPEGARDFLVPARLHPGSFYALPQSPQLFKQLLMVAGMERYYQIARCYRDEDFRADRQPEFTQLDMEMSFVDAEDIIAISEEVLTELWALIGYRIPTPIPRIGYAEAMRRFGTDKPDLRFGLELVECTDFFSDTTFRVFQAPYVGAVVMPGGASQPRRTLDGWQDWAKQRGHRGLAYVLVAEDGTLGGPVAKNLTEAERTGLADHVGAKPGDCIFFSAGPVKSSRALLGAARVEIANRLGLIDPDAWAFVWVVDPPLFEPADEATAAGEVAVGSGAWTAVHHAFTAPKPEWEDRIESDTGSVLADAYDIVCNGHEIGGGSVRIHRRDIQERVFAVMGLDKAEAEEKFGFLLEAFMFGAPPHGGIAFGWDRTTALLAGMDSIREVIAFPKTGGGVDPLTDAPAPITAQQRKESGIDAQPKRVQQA
Description: Assay for Asp RNA synthetase-1 from Mycobacterium tuberculosis. Also noted: scale not given: direction of the effect not stated beside the values. It is filed as functional. The following applies: 30 µM.

In assay [2] the target is Shiga toxin 2 (Escherichia coli O157:H7) (UniProt P09385+P09386). In words: E. coli 0.157:H7 Shiga Toxin SOP - stx2 screening assay. Format: functional. Also noted: scale not given: direction of the effect not stated beside the values. As to conditions: 30 µM.

For the compound `CC(C)(C)C(=O)N1CCCC1c1nc(O)cc(-c2ccccn2)n1` (configuration not stated), the Percent Effect is -4.27% in assay [1] and 5.71% in assay [2].
As for `Cc1cccc(NC(=O)Cn2ncc(SCC(N)=O)c(Cl)c2=O)c1C`, the Percent Effect in assay [1] is -2.73%; in assay [2], 5.03%.
On to `Cc1ccc(Cc2cnc(NC(=O)C3CNC(=O)N3)s2)cc1F` (configuration not stated), for which the Percent Effect was -6.24% in assay [1] and -17.9% in assay [2].
For the compound `CCS(=O)(=O)N1Cc2nccn2CC(Cn2nc(C)nc2C)C1` (configuration not stated), the Percent Effect in assay [1] stood at 0.776%; in assay [2], 6.38%.
For `Cc1cc(O)nc(C2CCCN(Cc3ccncc3)C2)n1` (configuration not stated) the same measures were 1.35% and 11.8%.
For `Cc1cc(NC(=O)CN2CCc3nn(C)c(=O)cc3C2)on1`, the results for the Percent Effect in assay [1] and in assay [2] were 11.6% and -13.1%, respectively.
For `CCn1cc(CN2CCCN(C(=O)c3ccn(C)c(=O)c3)CC2)cn1`, the Percent Effect was 1.33% in assay [1] and -0.744% in assay [2].
With `Cc1cc(C)n(CC2CCCCN2C(=O)c2cnn(C)c2)n1` (configuration not stated), the values for the Percent Effect in assay [1] and in assay [2] were -5.01% and -14%, respectively.
Taken in the same sequence, the figures for `Cc1cc(C(=O)N2CCc3nnc(N(C)C)cc3C2)c(C)n1C1CC1` were 0.451% and -0.445%.
In the case of `COCCN1CCC2(CC1)CC(COC)N(c1ncccn1)C2` (configuration not stated), the Percent Effect was 0.446% in assay [1] and -9.07% in assay [2].
Regarding `CC(=O)N1CCN(C(=O)C2SCCc3sccc32)CC1` (configuration not stated), the Percent Effect is -0.324% in assay [1] and -46% in assay [2].
For `CCC(=O)N1CCC(Cc2ccccc2-c2ccccc2)(C(N)=O)C1` (configuration not stated) the same measures were -7.87% and 6.14%.
As for `CCNC(=O)c1ccc2c(c1)nc1n2CCN(Cc2ccco2)C1`, the Percent Effect was 3.83% in assay [1] and -56% in assay [2].
In the case of `Cc1cc(C(=O)N2CCCC(n3cncn3)C2)c(C)n1C1CC1` (configuration not stated), the Percent Effect in assay [1] is -2.4%; in assay [2] it was 9.3%.
Regarding `Cc1ccc(F)c(C(=O)N2CCN(S(C)(=O)=O)[C@@H](C)C2)c1`, the values for the Percent Effect in assay [1] and in assay [2] were -2.79% and -20.5%, respectively.
Regarding `Cc1cnc(NC(=O)c2ccc(-n3ncc(C#N)c3N)cc2)s1`, the Percent Effect in assay [1] was 0%; in assay [2], -13.3%.
On to `Cc1cc(CN2CCc3nn(C(C)C)c(=O)cc3C2)no1`, for which the Percent Effect in assay [1] was -1.25%; in assay [2] it was 6.39%.
In the case of `O=C(NCC1COCc2c(-c3cccnc3)nnn2C1)c1cccs1` (configuration not stated), the results for the Percent Effect in assay [1] and in assay [2] were 9.59% and -14.9%, respectively.
For `Cc1nc(C)n(CC2CN(c3ncnc4[nH]ccc34)CCO2)n1` (configuration not stated) the same measures were 0.364% and -9.54%.
On to `Cc1nc(CN2CCOCC3(CCN(c4cccnc4)CC3)C2)cs1`, for which the Percent Effect in assay [1] is 1.87%; in assay [2], -2.54%.
Taken in the same sequence, the figures for `CN(C)c1cc(C(=O)N2CCCC(n3cccn3)C2)ccn1` (configuration not stated) were -2.86% and -7.48%.
`O=C(c1cccnc1)N1CCCC2(CCN(c3ccsc3)C2=O)C1` (configuration not stated): the results for the Percent Effect in assay [1] and in assay [2] were 7.21% and -14.1%, respectively.
As for `O=S1(=O)COCCN1Cc1ccc(Cl)c(F)c1`, the values for the Percent Effect in assay [1] and in assay [2] were 2.49% and -5.38%, respectively.
In the case of `Cc1occc1C(=O)N1CCc2c(COCC3CC3)cncc2C1`, the Percent Effect in assay [1] is -0.443%; in assay [2] it was -11.9%.
For `O=C(NCCc1ccccc1)C1CCC(Cn2cnnn2)CC1` (configuration not stated), the Percent Effect was -4.3% in assay [1] and -20.1% in assay [2].
Consider `Cc1cc(C)n(CC2CCCN2C(=O)CCCc2ccccn2)n1` (configuration not stated), for which the Percent Effect is -1.59% in assay [1] and 31.8% in assay [2].
Regarding `CCN1CCN(C(=O)c2cnn(-c3ccccc3Cl)c2)CC1`, the Percent Effect in assay [1] turned out to be 0.83%; in assay [2], 16.9%.
`COCCOCC(=O)Nc1ccc(Br)cc1F`: the Percent Effect was -5.06% in assay [1] and -5.97% in assay [2].
For the compound `CCOCCCC(=O)NCc1cn2cc(Br)ccc2n1`, the Percent Effect in assay [1] was 0.599%; in assay [2] it was -66%.
Taken in the same sequence, the figures for `Cc1ccc(-c2cn[nH]c2C2CCCN(c3nccc(N)n3)C2)cc1` (configuration not stated) were 2.79% and -37.9%.
With `O=C(NCCN1CCNCC1)c1c(O)c2ccccc2[nH]c1=O`, the figures for the Percent Effect in assay [1] and in assay [2] were -0.319% and -77.4%, respectively.
For `c1ccc(-c2cnc(CN3CCCC3Cn3cncn3)o2)cc1` (configuration not stated) the same measures were -6.65% and 8.27%.
Turning to `O=C(CCOCc1ccccc1)N1CCCC1c1noc(C2CC2)n1` (configuration not stated), the Percent Effect in assay [1] came out at 14.9%; in assay [2] it was 22.2%.
Taken in the same sequence, the figures for `NC(=O)COc1cccc(C(=O)N2CCCC(n3ccnc3)C2)c1` (configuration not stated) were 0.962% and -19.9%.
On to `Cn1cnnc1C1CCCN(C(=O)c2cc(Cl)c3c(c2)OCO3)C1` (configuration not stated), for which the Percent Effect in assay [1] was -5.25%; in assay [2] it was -2.91%.
Taken in the same sequence, the figures for `CCc1ccc(NC(=O)c2cnc(N3CCN(C)CC3)nc2C)cc1` were -0.248% and -28%.
In the case of `CCOc1ccc(CC(=O)N2CCN(c3nccn3C)CC2)cc1`, the figures for the Percent Effect in assay [1] and in assay [2] were 5.09% and -64.2%, respectively.
For `CC(=O)NCCc1cc(N2CCN(C(C)=O)CC2)nc(C2CC2)n1` the same measures were -3.2% and -16%.
As for `CC(=O)c1cccc(OCCCC(=O)NCC2CCCN2C)c1` (configuration not stated), the Percent Effect in assay [1] was -2.48%; in assay [2], -4.3%.
Taken in the same sequence, the figures for `c1ccc(OCCCNCCn2cccn2)cc1` were -1.5% and -44.6%.
`Fc1ccc(-c2nnc(CN3CCOC(Cn4cncn4)C3)o2)cc1` (configuration not stated): the Percent Effect is 1.55% in assay [1] and -15.2% in assay [2].
For `Cn1cnnc1C1CCCN(C(=O)Cc2ccc3c(c2)OCCO3)C1` (configuration not stated), the Percent Effect is -2.39% in assay [1] and 11.9% in assay [2].
In the case of `COc1c(CNCc2cnn(C)c2)c(C(C)C)nn1C`, the Percent Effect in assay [1] was -1.63%; in assay [2] it was 6.94%.
As to `Cc1cc(C(=O)N[C@@H]2CCNC[C@H]2O)ccc1Cl`, the Percent Effect is 2.13% in assay [1] and 14.6% in assay [2].
For `Cn1cc(CN2CC[C@H](O)[C@@H]2Cc2ccncc2)cn1` the same measures were -1.6% and -6.08%.
As to `O=C(CCc1nccs1)N1CCN(c2ccc(Br)cn2)CC1`, the Percent Effect in assay [1] turned out to be 3.92%; in assay [2], 23.4%.
For `COc1ccc(-c2nnc(SC(C)C(=O)NC3CC3)[nH]2)c(OC)c1` (configuration not stated) the same measures were 2.19% and 7.63%.
As for `OCCn1cc(CN2CCN(CCOc3ccccc3F)CC2)cn1`, the Percent Effect in assay [1] is -0.699%; in assay [2], 24.4%.
Regarding `COc1c(C2CCCN2C(=O)c2ccc(Cl)o2)c(C)nn1C` (configuration not stated), the Percent Effect in assay [1] is -4.35%; in assay [2], 9.5%.
As to `Cc1nn(C)c(N(C)C)c1CNC1CCOc2c(F)cccc21` (configuration not stated), the Percent Effect in assay [1] is -0.433%; in assay [2], 30.8%.
In the case of `O=C(NCc1ccccc1CN1CCC(O)CC1)Nc1cccnc1`, the Percent Effect in assay [1] is 1.28%; in assay [2], -12.1%.
